# An excerpt weighted towards active compounds, which were near 2.9% of everything screened.
# EP2 antag: human EP2 receptor antagonists, primary screen, TR-FRET cAMP, C6 glioma cells. C6 glioma cells expressing human EP2; cells stimulated with saturating PGE2. inhibition, % at 25 µM. hit rate 0.52% among 260,000. Prostaglandin E2 receptor EP2 subtype (Homo sapiens), P43116;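 active means percent inhibition above 40 after rounding to a whole number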;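 further: rat C6 glioma host cells with rolipram phosphodiesterase inhibitor present; the protocol text gives 20 µM as final concentration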
# Target sequence (P43116 whole entry, looked up): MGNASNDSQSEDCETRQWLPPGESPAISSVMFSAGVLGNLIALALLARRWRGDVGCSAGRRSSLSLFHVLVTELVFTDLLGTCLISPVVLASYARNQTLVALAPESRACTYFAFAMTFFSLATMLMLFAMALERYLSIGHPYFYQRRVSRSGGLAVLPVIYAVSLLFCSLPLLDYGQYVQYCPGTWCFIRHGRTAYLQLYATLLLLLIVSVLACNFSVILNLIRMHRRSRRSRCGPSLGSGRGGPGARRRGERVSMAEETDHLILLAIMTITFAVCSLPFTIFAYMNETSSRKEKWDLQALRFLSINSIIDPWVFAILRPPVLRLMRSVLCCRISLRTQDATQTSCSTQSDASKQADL
# SKN-1 block: suppressors of acrylamide-induced Pgst-4::GFP reporter in worms, primary screen, SKN-1 inhibitor project, whole organism, uHTS, GFP/RFP fluorescence ratio, strain VP596 | C. elegans VP596 Pgst-4::GFP/RFP ratio, 24 h | inhibition, % at 21.8 µM | hit rate 0.49% among 360,000;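 active means interference check ratio from 0.5 to 1.5 plus GFP to RFP signal ratio inhibition reaching or exceeding a fixed threshold, cut at about 30% in these data, passing the limit was not always enough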
# Rev-erbA mod: modulators of Rev-erb alpha DNA binding, primary screen, biochemical, FITC-DNA, fluorescence polarization, uHTS. AID 1259318, 2017. hit rate 0.79% among 370,000. Rev-erbα–FITC-DNA binding, 90 min. activity, % at 10 µM;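 active means activity above about 14%, limit read from the data; passing the limit was not always enough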;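 further: 0% = DMSO wells with 35 nM protein and 100% = DMSO wells with 750 nM protein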
# EP2 mod: EP2 receptor modulators, cAMP readout, primary screen, cell-based, HTRF cAMP, PGE2 stimulation | EP2-expressing cells, cAMP HTRF FRET, PGE2 co-stimulation | induction, % at 25 µM | hit rate 0.83% among 260,000 | AID 940, 2007;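 active means compounds whose cAMP rise, as percent of the full-agonist control response, exceeds 60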;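 further: rat C6 glioma line stably carrying human EP2 under a CMV promoter; the protocol text gives 20 µM as final concentration; 100% = response of wells given 1 µM PGE2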
# PG9 binder: binders of HIV-1 gp120 antibody PG9, primary screen, biochemical, TR-FRET; HIV-1 gp120 / PG9 antibody interaction; TR-FRET gp120-PG9 antibody binding; inhibition, % at 6.7 µM; hit rate 0.43% among 360,000; AID 624416, 2012; in the data active means inhibition above about 8.5%
# RAM inhibit: inhibitors of the yeast RAM network, primary screen, dse1pr::URA3 reporter, 5-FOA selection; AID 868, 2007; hit rate 1.8% among 190,000; S. cerevisiae dse1pr::URA3 reporter, 5-FOA growth OD615, 2 d; analog-sensitive cbk1-as2 kinase mutant strain; inhibition, % at 50 µM;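 active means inhibition above a set limit, 3 SD over mean compound inhibition, cut at about 8.4% in these data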;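 further: 0% = DMSO-only wells with no growth and 100% = 10 µM 1-NA-PP1 full growth; inhibition rescues growth on 5-FOA so higher OD means more RAM inhibition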
# RAM efflux-def: 5-FOA growth of efflux-deficient control yeast, dose response, counter-screen for RAM network inhibitor project, S. cerevisiae, OD615; shares compounds with RAM inhibit; S. cerevisiae efflux-deficient reporter strain, 5-FOA growth OD615, 2 days; max inhibition, %; 1,200 tested, under 10 active; AID 1305, 2008; call rule not given here;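 further: plate controls were vehicle for no effect and reference inhibitor for full effect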
# The depositor's hits bear a star; / = no result given.
SMILES,EP2 antag,SKN-1 block,Rev-erbA mod,EP2 mod,PG9 binder,RAM inhibit,RAM efflux-def
CCN1C(=O)C(C(=O)Nc2cccc(C)c2)C2CC1(C)Oc1ccccc12 (stereo not drawn),9.2,/,/,31.1,/,/,/
CC(C)c1nc2ccccc2c(=O)n1CC(=O)NC1CCCC1,4.1,/,/,9.2,/,/,/
Cn1c2ccc(F)cc2c2nc3ccccc3nc21,/,10.8,0.3,/,1.4,/,/
CC(=O)N1CCCN(C(=O)c2ncoc2-c2ccc(F)cc2)CC1,7.7,/,/,-21.6,/,/,/
COc1cc(CNn2c(C)n[nH]c2=S)cc(Cl)c1OCc1ccc(F)cc1,16.0,13.5,2.8,-33.0,0.8,12.4*,1.0
CCc1cc2c(=O)n(Cc3ccco3)c(SCc3c(C)noc3C)nc2s1,3.3,-3.3,-2.7,29.2,3.1,13.4*,7.0
N#Cc1nc(COc2ccccc2)oc1N1CCN(c2cccc(Cl)c2)CC1,15.7,-8.5,-1.3,-13.1,2.7,11.6*,3.2
Cc1ccc(S(=O)(=O)c2c(C)cc(C)nc2Cl)cc1,16.0,2.9,1.3,-7.5,1.0,-0.6,/
O=C(OCc1nnc(-c2ccccc2)o1)C12CC3CC(CC(Br)(C3)C1)C2,1.2,2.1,5.3,4.8,0.0,21.3*,2.4
CC1C(=O)C(C)C(c2ccccc2)N(N=O)C1c1ccccc1 (stereo not drawn),/,-3.4,4.5,/,2.0,/,/
CCN(CC(O)CON=C1c2ccccc2-c2ccccc21)S(=O)(=O)c1ccc(Cl)cc1 (stereo not drawn),8.0,9.1,0.1,-16.6,-0.7,20.1*,4.0
Cc1ccc(NC(=O)c2c(C)noc2-c2snnc2C)cc1,3.8,-19.8,8.5,-18.1,-1.1,/,/
COc1cccc(N/C(SCc2ccccc2Cl)=C(/C#N)C(=O)NCc2cccs2)c1,8.2,-1.6,3.2,25.9,-0.2,15.7*,3.0
NS(=O)(=O)c1ccc(N=C2C(=O)Nc3ccccc32)cc1,5.6,-9.4,-10.2,-8.1,0.3,/,/
Cc1ccc2cc3cc(C(=O)O)sc3nc2c1C,15.4,/,/,-29.4,/,/,/
O=S(=O)(c1ccccc1)N1CCN=C1SCc1ccc(Cl)c(Cl)c1,4.0,9.4,1.2,-26.7,1.3,12.2*,2.1
c1ccc(-c2ccc(OCc3cn4ccccc4n3)cc2)cc1,10.4,/,/,-114.8,/,/,/
CCCOc1ccc(/C=C2\SC(=S)N(CC3CCCO3)C2=O)cc1 (stereo not drawn),4.2,8.0,-2.1,16.7,0.3,16.6*,6.8
Cc1nnc2c(NCC(C)c3ccccc3)nc3ccccc3n12 (stereo not drawn),/,9.1,4.7,/,1.6,/,/
Cc1ccc(NC2=Nc3ccccc3N3C2=Nc2c(c(C)nn2-c2ccccc2)C3c2ccc(O)c(O)c2)cc1 (stereo not drawn),/,36.0*,10.2,20.7,2.8,11.4*,9.9
O=C(NCCc1ccccc1)c1oc2ccccc2c1COc1ccccc1,6.7,19.2,-2.1,39.8,-2.4,18.7*,3.7
COc1cccc(/C(O)=C2/C(=O)C(=O)NC2c2cc(OC)ccc2OC)c1 (stereo not drawn),8.0,/,/,3.2,/,/,/
CN(CCC#N)c1ccc(C=C(C#N)c2ccc(Br)cc2)cc1,/,23.2,-1.0,/,-2.6,/,/
CN(C)CCN(Cc1cccs1)Cc1cccc(F)c1F,4.5,/,/,-23.4,/,/,/
COc1ccc(/C(O)=C2\C(=O)C(=O)N(c3cc(C)on3)C2c2ccc(OC)c(OC)c2)cc1OC (stereo not drawn),7.7,-25.6,0.6,29.8,1.8,6.3,/
SMILES,EP2 antag,SKN-1 block,Rev-erbA mod,EP2 mod,PG9 binder,RAM inhibit,RAM efflux-def
CCOc1ccc2[nH]c(=O)c(CN(CC3COCCO3)C(=O)c3ccc(F)cc3)cc2c1 (stereo not drawn),9.2,/,/,-5.3,/,/,/
Cc1cc(C)c(C#N)c(SCC(=O)Nc2cc(Cl)cc(Cl)c2)n1,19.1,/,/,22.5,/,/,/
CC(=O)c1ccc(OC(=O)CCN2c3ccccc3Sc3ccccc32)cc1,7.2,-0.2,-1.4,25.2,-1.4,11.4*,3.3
Cc1ccc(-n2c(O)c(/C=N/c3ncn[nH]3)c3ccccc3c2=O)cc1,3.0,-9.6,-1.4,7.1,-2.6,11.8*,2.3
CCOC(=O)c1c(NC(=O)CSc2nnc(Cc3ccccc3)o2)sc(C)c1C,7.0,-2.3,4.2,46.0,-0.1,14.2*,3.9
C[C@@H](Cn1nnc2ccccc21)NC(=O)CSc1ccncc1,5.8,/,/,-20.2,/,/,/
CCOC(=O)c1[nH]cnc1N=Nc1c(O)ccc2ccccc12,25.4,36.8,-4.2,38.4,-3.7,14.8*,5.5
O=C(CCCCCn1c(=S)[nH]c2cc3c(cc2c1=O)OCO3)N1CCN(Cc2ccccc2)CC1,6.7,-12.6,16.8,-21.8,4.2,0.9,/
CN(C(=O)COC(=O)c1sc2ccccc2c1Cl)C1CCCCC1,9.8,-6.3,2.8,-21.8,-0.1,13.7*,2.6
CCCCCCN(C(=O)CCCCCN1C(=O)NC(c2ccc(-c3ccccc3)cc2)C(C(=O)OCc2ccccc2)=C1C)C(C(=O)NCCCC)c1ccc(OCC(=O)OC)cc1 (stereo not drawn),/,/,/,21.1,/,13.1*,6.1
Cc1ccccc1OCCNc1cc(N2CCCCC2)ccc1[N+](=O)[O-],9.0,13.4,-1.6,9.5,-0.7,14.2*,4.6
COc1ccc(CCNC(=O)Cc2ccc([N+](=O)[O-])cc2)cc1OC,5.3,-3.9,-0.4,11.2,-0.1,/,/
Cc1cc2cc(CN(CCCO)C(=S)NCC3CCCO3)c(=O)[nH]c2cc1C (stereo not drawn),5.7,/,/,-3.6,/,/,/
N#Cc1sc(Nc2cccc(C(F)(F)F)c2)nc1N,11.5,/,/,-76.2,/,/,/
COc1ccc(CN2CC(O)=C(c3nc4ccccc4s3)C2=N)cc1OC,12.7,/,/,-55.5,/,/,/
O=C1c2ccccc2C(=O)N1CCCCN(C(=O)c1ccc(Cl)s1)c1ccc(Cl)cc1,4.9,6.1,-3.2,34.4,0.7,11.5*,3.6
CCOC(=O)C1=C(O)c2ccccc2C(=O)/C1=C\c1ccc(CC)cc1,8.9,52.2,/,20.1,/,6.0,/
COc1cccc(N/C(SCc2ccccc2C)=C(/C#N)C(=O)NCc2cccs2)c1,6.5,-4.5,3.1,16.8,-2.5,19.7*,4.3
Cc1ccc(C(=O)CSc2nnc(COc3cc(C)cc(C)c3)o2)cc1,4.1,-33.9,5.6,-50.0,-0.6,12.3*,1.4

# Screens from PubChem.
